Assay results as given in ChEMBL document CHEMBL3988442, “University of Dundee, Small-Polar-MMV Screening Library” (2021).
The whole screen tested about 69,000 compounds, of which about 1,000 (1.4%) showed an effect of 50% or more. This is one part of a sample in which strong results are shown more often than they occur.

Test system: Leishmania donovani
Assay: Leishmania intramacrophage assay
Format: functional, organism-based
Parameters: scale not given: in the data most compounds retested in dose-response had high values

## COc1cc(CN2CCC(COCc3ccccc3)CC2)cc(OC)c1
30.3 µM, […]
  Percent Effect: 11.79%

## CCc1ccc(Cn2nccc2NC(=O)C2CCS(=O)(=O)C2)cc1 (stereo not given)
30.3 µM, […]
  Percent Effect: 28.09%

## COc1ccc(-c2nnc([C@H]3CCN(C4CCC4)C3)o2)cc1
30.3 µM, […]
  Percent Effect: 5.132%

## O=C(c1ccc(Cn2ccccc2=O)o1)N1CCSCC1
30 µM
  Percent Effect: 34.1%

## Cc1nc2c(c(NCc3ccc(-c4ccccn4)s3)n1)CCNCC2
30.3 µM, […]
  Percent Effect: 74.83%

## c1ccc(-c2nc3c(c(NCCn4ccnn4)n2)CCNCC3)nc1
30.3 µM, […]
  Percent Effect: 12.83%

## Cc1nc2c(c(NC3CCN(Cc4ccccc4)CC3)n1)CCNCC2
30.3 µM, […]
  Percent Effect: 8.424%

## Cc1nc2c(c(NCc3cc4ccccc4s3)n1)CCNCC2
30.3 µM, […]
  Percent Effect: 99.76%

## c1ccc(-c2nc3c(c(NCCn4cccc4)n2)CCNCC3)nc1
30.3 µM, […]
  Percent Effect: 4.707%

## Cc1nc2c(c(NCC(c3ccccc3C)N(C)C)n1)CCNC2 (stereo not given)
30.3 µM, […]
  Percent Effect: 37.15%

## Cc1nc2c(c(NCC(O)c3ccccc3Cl)n1)CCNCC2 (stereo not given)
30.3 µM, […]
  Percent Effect: 52.68%

## Cc1nc2c(c(NCc3nc4ccccc4s3)n1)CCNCC2
30.3 µM, […]
  Percent Effect: 11.81%

## Cc1nc2c(c(NCC3Cc4ccccc4CN3C)n1)CCNCC2 (stereo not given)
30.3 µM, […]
  Percent Effect: 11.22%

## COC[C@@]12CCC[C@@H]1CN(C(=O)CN(C)C)C2.O=C(O)C(F)(F)F
30.3 µM, […]
  Percent Effect: 2.882%

## CCc1cnc(CCNC(C)CC(=O)Nc2cccc(C)c2C)s1 (stereo not given)
30.3 µM, […]
  Percent Effect: 0.8494%

## COCC1CN(Cc2cccc(C#N)c2)Cc2nccn2C1 (stereo not given)
30.3 µM, […]
  Percent Effect: 20.19%

## CNC[C@H]1CC[C@H](c2cc(CN(C)S(=O)(=O)N(C)C)n(C)n2)CC1.Cl
30.3 µM, […]
  Percent Effect: 29.88%

## COCC1CC2(CCN(C(=O)c3ccc(C)nc3)CC2)CO1.O=C(O)C(F)(F)F (stereo not given)
30.3 µM, […]
  Percent Effect: 25.55%

## CN(C)[C@@H]1CCN(C(=O)NC2CCCC2)[C@H]1Cc1cnn(C)c1.O=C(O)C(F)(F)F
30 µM, 30.03 µM
  Percent Effect: 11.61%

## Cc1cc(N2CCC(c3nccn3Cc3cscn3)CC2)ccn1
30.3 µM, […]
  Percent Effect: -14.56%

## Cc1ccc(-c2nc(CNC(C)CCO)[nH]c2-c2ccccn2)cc1 (stereo not given)
30.3 µM, […]
  Percent Effect: 67.9%

## COCC(C)NCc1nc(-c2ccc(C)cc2)c(-c2ccccn2)[nH]1 (stereo not given)
30.3 µM, […]
  Percent Effect: 71.58%

## Cc1ccc(-c2nc(CNS(=O)(=O)N(C)C)[nH]c2-c2ccccn2)cc1
30.3 µM, […]
  Percent Effect: 30.48%

## Cc1cnn(CC(C)NCc2nc(-c3ccccn3)no2)c1 (stereo not given)
30.3 µM, […]
  Percent Effect: 2.286%

## CN(C)S(=O)(=O)NCc1nc(-c2cccc(F)c2)c(-c2ccccn2)[nH]1
30.3 µM, […]
  Percent Effect: 3.232%

## COCc1ccc(C(=O)N2CCOCC2c2ccc(C)o2)cc1 (stereo not given)
30.3 µM, […]
  Percent Effect: 18.1%

## O=C(O)C(F)(F)F.c1ccc(C[C@H]2CN(C3CCOCC3)CC[C@H]2OCC2CC2)cc1
30.3 µM, […]
  Percent Effect: 14.89%

## O=C(COc1coc(CN2CCCCCC2)cc1=O)c1ccccc1
30 µM, 30.03 µM
  Percent Effect: 12.38%

## Cc1cc(C)c2c(NCC3(O)CCCCC3)ncnc2n1
30.3 µM, […]
  Percent Effect: -4.66%

## CC(c1c(F)cccc1F)N1CCN(Cc2nccn2C)CC1 (stereo not given)
30.3 µM, […]
  Percent Effect: 28.44%

## O=C(N1CCCC1)N1CCc2ncnc(C3CCOC3)c2CC1 (stereo not given)
30 µM, 30.03 µM
  Percent Effect: -0.6847%

## CCN1CC(C(=O)N(C)Cc2cc3cc(F)ccc3[nH]2)CC1=O (stereo not given)
30.3 µM, […]
  Percent Effect: 16.63%

## CN(Cc1cc2cc(F)ccc2[nH]1)C(=O)C1CC(=O)N(C(C)(C)C)C1 (stereo not given)
30.3 µM, […]
  Percent Effect: 55.15%

## CN(Cc1cc2cc(F)ccc2[nH]1)C(=O)C1CC(=O)N(C2CC2)C1 (stereo not given)
30.3 µM, […]
  Percent Effect: 14.52%

## COC(=O)c1ccc(F)c(Cn2nc(C)cc2C)c1
30.3 µM, […]
  Percent Effect: 38.02%

## O=S(=O)(NC(CO)Cc1c[nH]c2ccccc12)c1cncc(F)c1 (stereo not given)
30.3 µM, […]
  Percent Effect: 19.78%

## Cc1ccc(C(=O)N2CCc3c(COCC4CC4)cncc3C2)o1
30.3 µM, […]
  Percent Effect: -21.23%

## COCc1nc(CNc2cccc(-c3ncon3)c2)cs1
30.3 µM, […]
  Percent Effect: 70.63%

## COCc1nc(CNc2cccc(-c3csc(C)n3)c2)cs1
30.3 µM, […]
  Percent Effect: -17.78%

## COCc1nc(CNc2cccc(-c3nc(C)c(C)o3)c2)cs1
30.3 µM, […]
  Percent Effect: 3.012%

## N#Cc1nccnc1NC1CCN(c2ccccc2Br)C1 (stereo not given)
30.3 µM, […]
  Percent Effect: -7.134%

## N#Cc1ccc(CNCC2CCN(CCO)CC2)cc1
30 µM, 30.03 µM
  Percent Effect: 18.87%

## OCCN1CCC(CNCc2cn(-c3ccccc3)nn2)CC1
30.3 µM, […]
  Percent Effect: -6.29%

## CS(=O)(=O)c1ccc(CNCC2CCN(CCO)CC2)cc1
30 µM, 30.03 µM
  Percent Effect: 7.016%

## NC(=O)c1ccc(CNCC2CCN(CCO)CC2)cc1
30.3 µM, […]
  Percent Effect: -0.3402%

## OCCN1CCC(CNCc2ccc(N3CCCCC3)cc2)CC1
30.3 µM, […]
  Percent Effect: 79.78%

## OCCN1CCC(CNCc2ccc(Br)cc2)CC1
30.3 µM, […]
  Percent Effect: 77.88%

## Cc1ccc(CNCC2CCN(CCO)CC2)cc1
30.3 µM, […]
  Percent Effect: -12.85%

## CCc1ccc(CNCC2CCN(CCO)CC2)cc1
30.3 µM, […]
  Percent Effect: 73.93%

## Cc1ncccc1CNCC1CCN(CCO)CC1
30 µM
  Percent Effect: 29.11%

## Cn1cc(CC2CC(=O)N(Cc3ccccc3OC(F)F)C2=O)cn1 (stereo not given)
30.3 µM, […]
  Percent Effect: 7.915%

## Cl.NC1CCN(C(=O)c2c(F)cccc2Br)CC1
30.3 µM, […]
  Percent Effect: 2.162%

## COc1ccc([C@@H]2CN(c3cnccn3)C[C@H]2N(C)C)cc1
30.3 µM, […]
  Percent Effect: -8.819%

## CC(C)Cn1cc(NC(=O)NC(C)(C)c2nccs2)cn1
30.3 µM, […]
  Percent Effect: -3.295%

## CCN(CC1CN(Cc2nccn2CC)CCO1)c1cccnn1 (stereo not given)
30.3 µM, […]
  Percent Effect: 7.569%

## CCS(=O)(=O)N1CCC(NC(=O)c2cc(C(C)C)ccc2O)CC1
30 µM
  Percent Effect: 11.27%

## CC(=O)N1CCC1c1cc(N2CCNC(=O)C2)nc(C)n1 (stereo not given)
30.3 µM, […]
  Percent Effect: 23.92%

## Cc1cnc(CN2CCCC(c3cc(C(N)=O)[nH]n3)C2)o1 (stereo not given)
30 µM, 30.03 µM
  Percent Effect: 5%

## c1ccc(-c2nnc(CN3CCOC(Cn4cccn4)C3)o2)cc1 (stereo not given)
30 µM
  Percent Effect: 14.93%

## Cn1ncc2c1CN(Cc1ccccc1F)CC2COCC1CC1.O=C(O)C(F)(F)F.O=C(O)C(F)(F)F (stereo not given)
30.3 µM, […]
  Percent Effect: 24.46%

## Cc1ccc(CN2Cc3nnn(C)c3C(COCC3CC3)C2)s1.O=C(O)C(F)(F)F (stereo not given)
30.3 µM, […]
  Percent Effect: 19.91%

## Cn1cc(CN2Cc3c(cnn3C)C(COCC3CC3)C2)cn1.O=C(O)C(F)(F)F.O=C(O)C(F)(F)F (stereo not given)
30.3 µM, […]
  Percent Effect: -2.121%

## Cc1ccc(CN2Cc3c(cnn3C)C(COCC3CC3)C2)s1 (stereo not given)
30.3 µM, […]
  Percent Effect: 92.44%

## Cn1ncc2c1CN(Cc1ccc(F)cc1)CC2COCC1CC1.O=C(O)C(F)(F)F.O=C(O)C(F)(F)F (stereo not given)
30.3 µM, […]
  Percent Effect: 51.09%

## Cn1ncc2c1CN(Cc1cccnc1)CC2COCC1CC1.O=C(O)C(F)(F)F.O=C(O)C(F)(F)F.O=C(O)C(F)(F)F (stereo not given)
30 µM, 30.03 µM
  Percent Effect: 26.28%
